# Source: PubChem BioAssay AID463173 (ICCB-Longwood Screening Facility, Harvard Medical School, 2010)
# Screen size: about 52,000 compounds; about 4,300 (8.3%) were called active. No stated cut-off is given here; in the data, active means survival mostly below about 52% (no sharp cut-off); inactive means mostly above about 56%. The list comes from a sample in which actives are over-represented; it also holds similar structures and randomly drawn compounds.
# Tested on: DeltatarO mutant
# Test: growth inhibition of S. aureus wild type versus tarO mutant, primary screen, teichoic acid synthesis inhibitors, RN4220, OD600 (AID 463173)
# Settings: OD600, 18 h, stronger effect = lower value, screened at 18.75 µg/mL (by protocol)
row,Structure (SMILES),survival
1,CCOC(=O)Cn1c(=O)c2c(nc(N3CCOCC3)n2Cc2ccccc2)n(C)c1=O,43% (active)
2,COc1ccc2c(c1)CC(C(=O)NCCN1CCN(c3ccccc3F)CC1)CO2 (stereo unspecified),47% (active)
3,CCS(=O)(=O)N1CCc2cc(C(=O)NCc3ccccc3Cl)ccc21,89% (inactive)
4,Oc1ccccc1-c1nc(-c2cccs2)c(-c2cccs2)[nH]1,0% (active)
5,CSc1nc(=O)c2c(n1C)NC(=O)CC2c1ccccc1OC(C)C (stereo unspecified),46% (inactive)
6,Cc1cccc(NC(=O)CS(=O)(=O)c2nc(-c3ccccc3)cn2-c2cccc(Cl)c2)c1C,63% (inactive)
7,Cc1cc(NC(=O)c2ccco2)cc(-c2nc3cc(Cl)ccc3o2)c1O,79% (inactive)
8,CCOC(=O)c1cc(-c2ccc(C)cc2)n(CCC(=O)Nc2ccc(OC)c(OC)c2)c1C,52% (active)
9,COc1ccc(C(C(=O)NCc2ccccc2)N(C(=O)Cn2nnc3ccccc32)c2ccc(OC)cc2)cc1 (stereo unspecified),60% (inactive)
10,O=C(NCCOCCn1c(=O)oc2ccccc21)Nc1cccc(Cl)c1,75% (inactive)
11,CCCCc1nn2c(=O)cc(COC(=O)c3ccc(NC(=O)C(CC)CC)cc3)nc2s1,94% (inactive)
12,Cc1ccc(CSCCNC(=O)CN(c2cccc(C)c2C)S(=O)(=O)c2ccccc2)cc1,52% (inactive)
13,COc1ccc(/C=C\c2onc(C)c2S(=O)(=O)N2CCC(C(=O)Nc3cccc(OC)c3)CC2)cc1,97% (inactive)
14,O=C(NCc1cccc(Cl)c1)c1cc2c(s1)-c1ccccc1OC2,50% (inactive)
15,Cc1ccc2[nH]c(=O)c(CN(Cc3ccccc3)C(=O)c3ccco3)cc2c1,103% (inactive)
16,CCc1ccc(CNC(=O)c2sc3ncccc3c2-n2c(C)ccc2C)cc1,0% (active)
17,CCOC(=O)C1=C(CN2CCN(c3ccc(Cl)cc3)CC2)NC(=O)NC1c1ccc(F)cc1 (stereo unspecified),70% (inactive)
18,CCCCc1c(C)nc2c(-c3ccc(Cl)cc3)c(C)[nH]n2c1=O,-2% (active)
19,C=CCc1c(C)[nH]c2ccccc2c1=O,98% (inactive)
20,CCn1cc2nc(SCc3ccc(C)cc3)n(CCc3ccccc3)c(=O)c2n1,78% (inactive)
21,Cc1cc(=O)oc2ccccc12,83% (inactive)
22,COc1ccccc1CNC(=O)C(C)n1c(=O)cc(C(F)(F)F)c2c(C)nn(C)c21 (stereo unspecified),94% (inactive)

row,Structure (SMILES),survival
1,COc1ccc(NC(=O)c2c(NCc3cccc(OC)c3)sc3c2CCCC3)cc1,86% (inactive)
2,N#Cc1cc2c(ccc3ccccc32)oc1=O,71% (inactive)
3,CCOc1ccc(CCNC(=O)c2ccc3c(c2)c(C)c(C)n3Cc2ccccc2)cc1OCC,83% (inactive)
4,Cc1cccc(NC(=O)N2CC=C(c3c[nH]c4ccccc34)CC2)c1C,73% (inactive)
5,O=C1c2[nH]nc(-c3ccccc3O)c2C(c2cccc(O)c2)N1Cc1ccncc1 (stereo unspecified),103% (inactive)
6,CCN1CC=C2C(C#N)=C(N)C(C#N)(C#N)C(c3ccc(OC)c4ccccc34)C2C1 (stereo unspecified),108% (inactive)
7,COc1cccc(-c2ccc3c(N)c(C(=O)NCc4ccc(Cl)cc4)sc3n2)c1,41% (active)
8,Cc1ccc(S(=O)(=O)NC2CCCCC2)c2nsnc12,78% (inactive)
9,CCCCn1c(=N)n(CCOc2ccccc2OC)c2ccccc21,56% (inactive)
10,COc1ccc(OCC(=O)NCc2ccc3c(c2)CCN3C(=O)c2cccc(C)c2)cc1,82% (inactive)
11,CC(C)c1ccc(OCC(=O)Nc2c(C(=O)c3ccc(F)cc3)oc3ccccc23)cc1,65% (active)
12,CCCSc1nnc2c(n1)OC(c1cccs1)Nc1ccc(Br)cc1-2 (stereo unspecified),30% (active)
13,COc1cc2nc(SCc3cccc(Cl)c3)n3nc(CCn4nc(C)cc4C)nc3c2cc1OC,79% (inactive)
14,COC(=O)CN1C(=O)CSc2ccc(S(=O)(=O)Nc3c(C)cc(C)cc3C)cc21,101% (inactive)
15,CCCN(C(=O)c1cc2c(=O)[nH]c3ccc(C)cc3c2s1)c1ccc(CC)cc1,64% (inactive)
16,CCOc1ccc(-n2c(=O)c3c(C)c(C)sc3n(Cc3cc(=O)n4cc(Cl)ccc4n3)c2=O)cc1,69% (inactive)
17,CCC1CCCCN1S(=O)(=O)c1ccc(C(=O)Nc2sc3c(c2C(N)=O)CCC3)cc1 (stereo unspecified),68% (inactive)
18,CCOC(=O)c1c(NC(=O)COc2ccc(Cl)cc2C)sc2c1CCCCC2,75% (inactive)
19,CCSc1ncc(Cl)c(C(=O)N(Cc2ccccc2)Cc2ccco2)n1,106% (inactive)
20,C#CCOc1ccc(-c2nnc(Nc3cccc(C)c3)c3ccccc23)cc1,31% (active)
21,Cc1ccc(C(=O)Nc2ccc(-n3c(C)nc4ccccc4c3=O)cc2)cc1[N+](=O)[O-],117% (inactive)
22,NC(=O)/C=C/C(=O)Nc1ccc2c(c1)OCO2,33% (active)

row,Structure (SMILES),survival
1,O=C1COc2cc(S(=O)(=O)CCC(=O)N3CCN(c4cccc(Cl)c4)CC3)c(Cl)cc2N1,66% (inactive)
2,CCOc1ccc(Cn2c(=O)sc3ccccc32)cc1,85% (inactive)
3,CCOC(=O)N1CCN(Cc2nc3cc(NC(=O)c4ccc([N+](=O)[O-])cc4)ccc3n2C(C)C)CC1,75% (inactive)
4,Fc1ccc(-c2nc(-c3cccs3)c(-c3cccs3)[nH]2)cc1,64% (inactive)
5,Cc1ccc(-c2nnc(Nc3ccc(Cl)c(Cl)c3)c3ccccc23)cc1S(=O)(=O)NCCO,79% (inactive)
6,Cc1ccccc1COC(=O)c1ccc(-c2nnn(Cc3ccccc3F)n2)cc1,54% (inactive)
7,COc1ccc(OC)c(CCNC(=O)CCCn2c(=O)c3cccn3c3ccccc32)c1,77% (inactive)
8,Cc1noc(-c2ccc(N(C)Cc3ccccc3)c([N+](=O)[O-])c2)n1,75% (inactive)
9,CCOC(=O)c1oc2ccccc2c1CN(C)CCc1ccccc1,70% (inactive)
10,CCOC(=O)c1ccc(NC(=O)c2nc(SC(C)C)ncc2Cl)cc1,107% (inactive)
11,COc1ccc(OC)c(C(=O)CN2C(=O)N(c3ccc(C)cc3)S(=O)(=O)c3ccccc32)c1,89% (inactive)
12,COc1cccc(/C=C/c2nc(C#N)c(NCCc3ccccc3)o2)c1,90% (inactive)
13,CC1=C(C(=O)Nc2ccc(F)cc2)C(c2ccc(N(C)C)cc2)NC(=O)N1 (stereo unspecified),140% (inactive)
14,O=C(CSc1cn(CC(=O)N2CCCCC2)c2ccccc12)NCc1ccccc1Cl,74% (inactive)
15,Cc1ccc2oc(C(=O)Nc3sc4c(c3C(=O)NCc3ccco3)CCC4)cc(=O)c2c1,82% (inactive)
16,CCOc1ccc(CC(=O)NCC(c2cccs2)S(=O)(=O)c2ccc(F)c(C)c2)cc1 (stereo unspecified),67% (inactive)
17,Cc1ccc2c(c1)N(CC(=O)Nc1ccccc1C(F)(F)F)C(=O)c1cccnc1O2,100% (inactive)
18,Oc1c(C(c2ccccc2)N2CCN(c3cccc(Cl)c3)CC2)sc2nc(-c3ccco3)nn12 (stereo unspecified),74% (inactive)
19,CCCCCSc1nc2sc3c(c2c(=O)n1-c1ccccc1)CCN(C(C)=O)C3,77% (inactive)
20,NC1CCC(c2ccccc2)CC1 (stereo unspecified),78% (inactive)
21,Cc1cc(NC(=O)N2CC=C(c3c[nH]c4ccccc34)CC2)ccc1Br,81% (inactive)
22,COc1ccccc1C(=O)Nc1c(C(=O)N(C)c2ccccc2)sc2nc(C)cc(C)c12,58% (inactive)

row,Structure (SMILES),survival
1,Brc1ccc2nc(SCCOc3ccccc3)[nH]c2c1,-1% (active)
2,CC(=O)Nc1ccc(NC(=O)CC(C)n2ccc(C)n2)cc1 (stereo unspecified),52% (active)
3,Cc1ccc(CN(C(=O)COc2ccc([N+](=O)[O-])cc2)c2ccccn2)cc1,49% (inactive)
4,O=S(=O)(NCCc1nnc2ccc(SCc3c(F)cccc3Cl)nn12)c1ccccc1,58% (inactive)
5,Cc1cc2c(cc1S(=O)(=O)N(CCO)Cc1ccccc1)OCC(=O)N2,46% (active)
6,O=C(Nc1ccc(C(=O)OCc2cc(=O)n3c4c(sc3n2)CCCC4)cc1)c1ccc(F)cc1,101% (inactive)
7,Cc1ccc2cccc(NC(=O)c3ccc(-c4cccc([N+](=O)[O-])c4)o3)c2n1,67% (inactive)
8,CC(C)c1ccc(CNc2n[nH]c(-c3ccco3)n2)cc1,80% (inactive)
9,COCCn1c(SCC(=O)Nc2ccc(F)c(Cl)c2)nc2c(oc3ccccc32)c1=O,44% (active)
10,Cc1ccn2c(Nc3ccc(F)cc3)c(-c3ccccn3)nc2c1,105% (inactive)
11,O=C(Cc1ccc(F)cc1)N1CCC(c2nc3c(nnn3Cc3ccc(Cl)cc3)c(=O)[nH]2)CC1,27% (active)
12,Cc1c(C(=O)OC2CCC(C)CC2)[nH]c2c1C(=O)CC(c1ccc(N(C)C)cc1)C2 (stereo unspecified),68% (inactive)
13,O=C(Cn1c(=O)n(-c2ccccc2)c(=O)c2ccc(C(=O)NCc3ccc4c(c3)OCO4)cc21)Nc1ccc(F)cc1,64% (inactive)
14,Cc1ccc(C(C)C)c(OCC(=O)Nc2ccc(C(=O)OC3CCCCC3)cc2)c1,33% (active)
15,O=CN1CCN(C(=O)c2ccc(F)cc2)CC1,78% (inactive)
16,O=C(O)CCSc1nnnn1-c1ccccc1,73% (inactive)
17,Cc1ccc(OCC(=O)Nc2c(Cl)ccc3nsnc23)cc1C,71% (inactive)
18,Cc1ccc(CN(C(=O)Nc2cccc(Cl)c2)c2ccccn2)cc1,40% (active)
19,CC1(NS(=O)(=O)c2ccccc2)CCS(=O)(=O)C1 (stereo unspecified),98% (inactive)
20,COc1ccc(CNC(=O)CCCn2c(=O)c3cccn3c3ccc(F)cc32)cc1OC,53% (inactive)
